Binding signal data for one sequence are collected here from article PMC7862700, “An all-to-all approach to the identification of sequence-specific readers for epigenetic DNA modifications on cytosine”.

Common to all, as to assay: DAPPL (digital affinity profiling via proximity ligation, sequencing); 10 mM Tris-HCl pH 7.5, 50 mM NaCl, 1 mM DTT, 4% glycerol, room temperature, 30 min; GST-TFs on glutathione beads, 16-mer random dsDNA library, 0.1% formaldehyde crosslink after washing; high values mean tight binding
The target of one assay is T1, FEV (Homo sapiens, UniProt Q99581 1-238).
T1 sequence: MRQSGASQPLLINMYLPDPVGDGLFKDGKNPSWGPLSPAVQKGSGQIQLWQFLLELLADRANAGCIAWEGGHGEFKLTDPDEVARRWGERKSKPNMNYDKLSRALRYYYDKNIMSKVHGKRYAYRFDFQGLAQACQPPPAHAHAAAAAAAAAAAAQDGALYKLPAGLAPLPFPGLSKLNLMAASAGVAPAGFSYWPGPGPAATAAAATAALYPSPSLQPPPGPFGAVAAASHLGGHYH
The conditions noted are these: protein: recombinant; tags: N-terminal GST; dsDNA, one strand shown. In short, it runs like this:
(§1)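 Binding signal is each hexamer's read frequency for a factor divided by its frequency in the tag-only sample. The factors were GST-fused human transcription factors from yeast, captured on glutathione beads, DNA-barcoded and pooled with that sample. Pools were incubated with 200 nmole of a random double-stranded 16-mer DNA library in Tris/NaCl/DTT/glycerol buffer at room temperature for 30 min, then washed, crosslinked with 0.1% formaldehyde, proximity-ligated with BsaI/T4 ligase (1 h, 37 °C), PCR-amplified and sequenced on an Illumina NextSeq500.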

The next assay addresses ETV5 (Homo sapiens, UniProt P41161 1-510). The conditions noted are these: protein: recombinant; tags: N-terminal GST; dsDNA, one strand shown. Put shortly:
as §1

The next assay concerns the target HSF1 (Homo sapiens, UniProt Q00613 1-529). The conditions noted are these: protein: recombinant; tags: N-terminal GST; chain copies: 3; dsDNA, one strand shown. In short, it runs like this: as §1
In the next assay the target is T2, SPIC (Homo sapiens, UniProt Q8N5J4 1-248).
T2 sequence: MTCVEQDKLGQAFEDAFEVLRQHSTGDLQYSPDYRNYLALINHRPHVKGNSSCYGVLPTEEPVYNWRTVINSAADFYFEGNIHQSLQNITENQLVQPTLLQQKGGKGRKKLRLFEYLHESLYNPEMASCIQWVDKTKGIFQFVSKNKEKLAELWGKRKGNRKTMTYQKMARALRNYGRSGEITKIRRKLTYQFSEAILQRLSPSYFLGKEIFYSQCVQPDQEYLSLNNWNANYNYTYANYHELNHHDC
The conditions noted are these: protein: recombinant; tags: N-terminal GST; dsDNA, one strand shown. Put shortly: as §1

The target of another assay is ELF4 (Homo sapiens, UniProt Q99607 1-663). The conditions noted are these: protein: recombinant; tags: N-terminal GST; dsDNA, one strand shown. In short, it runs like this: as §1
Another assay concerns the target T3, ELK4 (Homo sapiens, UniProt P28324-2 1-405).
T3 sequence: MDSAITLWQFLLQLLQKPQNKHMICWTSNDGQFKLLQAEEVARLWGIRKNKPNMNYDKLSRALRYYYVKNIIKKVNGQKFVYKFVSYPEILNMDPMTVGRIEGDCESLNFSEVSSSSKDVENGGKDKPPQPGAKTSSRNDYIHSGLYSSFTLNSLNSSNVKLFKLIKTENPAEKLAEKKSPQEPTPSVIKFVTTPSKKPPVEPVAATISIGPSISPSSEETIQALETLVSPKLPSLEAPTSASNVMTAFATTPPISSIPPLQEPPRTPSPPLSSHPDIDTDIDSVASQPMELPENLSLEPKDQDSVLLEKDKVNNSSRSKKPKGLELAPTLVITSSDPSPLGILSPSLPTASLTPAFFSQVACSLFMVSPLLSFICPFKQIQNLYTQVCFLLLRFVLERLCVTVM
The conditions noted are these: protein: recombinant; tags: N-terminal GST; dsDNA, one strand shown. In short, it runs like this: as §1

For the next assay, the target named is T4, ETV2 (Homo sapiens, UniProt O00321 1-342).
T4 sequence: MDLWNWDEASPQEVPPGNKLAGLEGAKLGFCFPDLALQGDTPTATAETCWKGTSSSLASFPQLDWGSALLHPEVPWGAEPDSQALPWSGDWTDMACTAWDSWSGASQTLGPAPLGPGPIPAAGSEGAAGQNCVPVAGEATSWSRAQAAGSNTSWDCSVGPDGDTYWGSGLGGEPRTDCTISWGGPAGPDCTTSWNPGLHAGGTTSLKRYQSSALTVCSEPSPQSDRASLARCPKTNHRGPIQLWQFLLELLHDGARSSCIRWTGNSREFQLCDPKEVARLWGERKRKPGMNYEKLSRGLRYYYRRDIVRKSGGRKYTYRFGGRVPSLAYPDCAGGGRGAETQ
The conditions noted are these: protein: recombinant; tags: N-terminal GST; dsDNA, one strand shown. In short, it runs like this:
as §1

A further assay concerns the target T5, ELF3 (Homo sapiens, UniProt P78545 1-371).
T5 sequence: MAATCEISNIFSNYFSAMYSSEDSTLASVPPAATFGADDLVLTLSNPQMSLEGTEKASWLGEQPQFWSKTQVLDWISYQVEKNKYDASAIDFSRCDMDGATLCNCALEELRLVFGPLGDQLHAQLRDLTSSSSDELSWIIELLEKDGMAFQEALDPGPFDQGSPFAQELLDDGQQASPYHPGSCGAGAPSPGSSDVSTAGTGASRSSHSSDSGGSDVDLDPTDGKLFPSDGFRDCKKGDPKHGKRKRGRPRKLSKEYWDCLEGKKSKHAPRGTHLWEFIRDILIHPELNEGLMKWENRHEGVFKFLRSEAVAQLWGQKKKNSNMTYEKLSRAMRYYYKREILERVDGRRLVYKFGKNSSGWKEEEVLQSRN
The conditions noted are these: protein: recombinant; tags: N-terminal GST; dsDNA, one strand shown. Put shortly:
as §1

Another assay concerns the target CRX (Homo sapiens, UniProt O43186 1-299). The conditions noted are these: protein: recombinant; tags: N-terminal GST; dsDNA, one strand shown. Put shortly:
as §1

For a further assay, the target named is ETV1 (Homo sapiens, UniProt P50549 1-477). The conditions noted are these: protein: recombinant; tags: N-terminal GST; dsDNA, one strand shown. In short, it runs like this:
as §1

Another assay has as its target T6, ERF (Homo sapiens, UniProt P50548 1-548).
T6 sequence: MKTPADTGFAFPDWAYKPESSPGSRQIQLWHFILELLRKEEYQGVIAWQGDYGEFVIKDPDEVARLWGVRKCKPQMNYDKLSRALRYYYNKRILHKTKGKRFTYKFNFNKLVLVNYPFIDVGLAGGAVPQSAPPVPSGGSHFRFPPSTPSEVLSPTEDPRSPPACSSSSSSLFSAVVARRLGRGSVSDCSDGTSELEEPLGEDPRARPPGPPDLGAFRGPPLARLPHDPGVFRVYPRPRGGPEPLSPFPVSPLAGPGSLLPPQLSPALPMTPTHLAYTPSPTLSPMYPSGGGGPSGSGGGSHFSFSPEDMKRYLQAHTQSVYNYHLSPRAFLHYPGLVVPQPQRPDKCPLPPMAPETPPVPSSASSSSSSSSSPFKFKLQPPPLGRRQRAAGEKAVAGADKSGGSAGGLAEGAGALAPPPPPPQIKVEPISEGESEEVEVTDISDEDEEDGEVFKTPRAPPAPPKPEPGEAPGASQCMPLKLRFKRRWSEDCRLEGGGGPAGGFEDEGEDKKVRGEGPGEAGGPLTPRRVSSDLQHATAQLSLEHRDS
The conditions noted are these: protein: recombinant; tags: N-terminal GST; dsDNA, one strand shown. Put shortly:
as §1

A further assay addresses T7, ETV3L (Homo sapiens, UniProt Q6ZN32 1-361).
T7 sequence: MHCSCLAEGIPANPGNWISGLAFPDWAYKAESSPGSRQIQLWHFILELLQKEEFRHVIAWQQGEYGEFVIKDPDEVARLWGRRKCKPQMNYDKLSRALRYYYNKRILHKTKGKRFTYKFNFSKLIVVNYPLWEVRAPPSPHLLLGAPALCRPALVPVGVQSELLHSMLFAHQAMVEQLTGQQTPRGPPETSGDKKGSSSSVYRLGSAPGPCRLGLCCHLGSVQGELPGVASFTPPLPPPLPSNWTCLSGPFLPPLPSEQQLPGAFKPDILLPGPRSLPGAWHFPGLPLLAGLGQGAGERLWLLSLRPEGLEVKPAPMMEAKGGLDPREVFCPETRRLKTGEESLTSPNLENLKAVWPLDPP
The conditions noted are these: protein: recombinant; tags: N-terminal GST; dsDNA, one strand shown. In short, it runs like this: as §1

The target in a further assay is T8, ETS2 (Homo sapiens, UniProt P15036 1-469).
T8 sequence: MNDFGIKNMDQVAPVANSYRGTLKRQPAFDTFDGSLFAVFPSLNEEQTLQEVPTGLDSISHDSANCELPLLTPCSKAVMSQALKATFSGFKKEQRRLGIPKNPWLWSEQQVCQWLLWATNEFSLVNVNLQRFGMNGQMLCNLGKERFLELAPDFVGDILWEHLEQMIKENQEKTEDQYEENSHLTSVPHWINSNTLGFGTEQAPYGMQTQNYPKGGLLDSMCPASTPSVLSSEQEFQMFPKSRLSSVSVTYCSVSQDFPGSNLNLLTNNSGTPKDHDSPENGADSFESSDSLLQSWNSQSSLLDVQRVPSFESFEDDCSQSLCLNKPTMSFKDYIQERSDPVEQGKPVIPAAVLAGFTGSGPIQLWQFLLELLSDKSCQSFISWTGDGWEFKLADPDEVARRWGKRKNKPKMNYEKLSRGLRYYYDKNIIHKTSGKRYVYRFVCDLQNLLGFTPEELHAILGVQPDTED
The conditions noted are these: protein: recombinant; tags: N-terminal GST; dsDNA, one strand shown. Put shortly: as §1

In the next assay the target is T9, SPDEF (Homo sapiens, UniProt O95238 1-335).
T9 sequence: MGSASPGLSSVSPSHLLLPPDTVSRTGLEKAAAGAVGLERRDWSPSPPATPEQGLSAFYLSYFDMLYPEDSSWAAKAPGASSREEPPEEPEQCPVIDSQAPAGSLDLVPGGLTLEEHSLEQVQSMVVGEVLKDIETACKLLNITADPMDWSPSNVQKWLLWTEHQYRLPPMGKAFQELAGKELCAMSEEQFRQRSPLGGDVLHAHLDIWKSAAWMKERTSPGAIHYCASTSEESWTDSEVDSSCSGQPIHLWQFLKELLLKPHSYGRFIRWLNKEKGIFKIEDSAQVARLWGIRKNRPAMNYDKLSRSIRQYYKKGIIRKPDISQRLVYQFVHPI
The conditions noted are these: protein: recombinant; tags: N-terminal GST; dsDNA, one strand shown. In short, it runs like this:
as §1

Another assay has as its target T10, ETV7 (Homo sapiens, UniProt Q9Y603 1-341).
T10 sequence: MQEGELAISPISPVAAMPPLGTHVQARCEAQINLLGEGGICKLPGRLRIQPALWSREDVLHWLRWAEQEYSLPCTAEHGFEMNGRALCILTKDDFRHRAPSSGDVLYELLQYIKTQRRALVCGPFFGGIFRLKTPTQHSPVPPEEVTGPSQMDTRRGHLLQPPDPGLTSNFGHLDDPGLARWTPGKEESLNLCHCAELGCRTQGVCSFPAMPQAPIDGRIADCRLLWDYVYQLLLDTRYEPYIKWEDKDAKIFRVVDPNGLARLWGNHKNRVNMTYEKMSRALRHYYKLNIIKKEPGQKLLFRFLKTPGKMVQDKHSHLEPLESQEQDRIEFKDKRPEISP
The conditions noted are these: protein: recombinant; tags: N-terminal GST; dsDNA, one strand shown. In short, it runs like this: as §1

In another assay the target is T11, ELF5 (Homo sapiens, UniProt Q9UKW6-2 1-255).
T11 sequence: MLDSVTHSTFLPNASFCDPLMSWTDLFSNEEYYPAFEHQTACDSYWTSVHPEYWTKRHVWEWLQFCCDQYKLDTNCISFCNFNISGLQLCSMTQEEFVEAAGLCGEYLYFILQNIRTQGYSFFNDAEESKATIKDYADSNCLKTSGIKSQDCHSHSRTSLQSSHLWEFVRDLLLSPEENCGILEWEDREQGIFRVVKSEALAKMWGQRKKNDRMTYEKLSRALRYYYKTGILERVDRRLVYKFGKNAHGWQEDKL
The conditions noted are these: protein: recombinant; tags: N-terminal GST; dsDNA, one strand shown. In short, it runs like this:
as §1

For another assay, the target named is T12, ETV3 (Homo sapiens, UniProt P41162-2 1-143).
T12 sequence: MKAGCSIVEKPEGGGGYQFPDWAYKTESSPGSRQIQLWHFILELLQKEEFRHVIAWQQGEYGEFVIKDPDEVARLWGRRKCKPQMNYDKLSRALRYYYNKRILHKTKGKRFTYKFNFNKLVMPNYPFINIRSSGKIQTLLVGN
The conditions noted are these: protein: recombinant; tags: N-terminal GST; dsDNA, one strand shown. Put shortly: as §1

Another assay deals with ETV6 (Homo sapiens, UniProt P41212 1-452). The conditions noted are these: protein: recombinant; tags: N-terminal GST; dsDNA, one strand shown. Put shortly: as §1
Chain of ETV6 (P41212 whole entry): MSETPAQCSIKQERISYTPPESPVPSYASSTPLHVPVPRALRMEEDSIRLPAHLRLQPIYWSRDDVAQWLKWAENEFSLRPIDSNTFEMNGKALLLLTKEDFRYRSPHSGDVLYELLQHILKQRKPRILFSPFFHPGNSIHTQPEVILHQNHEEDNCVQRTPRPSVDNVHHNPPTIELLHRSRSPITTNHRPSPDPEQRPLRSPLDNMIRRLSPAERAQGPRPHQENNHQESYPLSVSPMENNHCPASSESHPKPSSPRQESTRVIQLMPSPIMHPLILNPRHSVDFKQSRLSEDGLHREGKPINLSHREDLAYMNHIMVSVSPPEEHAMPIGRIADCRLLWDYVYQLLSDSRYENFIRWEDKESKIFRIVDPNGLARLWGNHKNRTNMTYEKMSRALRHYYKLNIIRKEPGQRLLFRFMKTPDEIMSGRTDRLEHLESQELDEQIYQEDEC

Chain of ETV5 (P41161 whole entry): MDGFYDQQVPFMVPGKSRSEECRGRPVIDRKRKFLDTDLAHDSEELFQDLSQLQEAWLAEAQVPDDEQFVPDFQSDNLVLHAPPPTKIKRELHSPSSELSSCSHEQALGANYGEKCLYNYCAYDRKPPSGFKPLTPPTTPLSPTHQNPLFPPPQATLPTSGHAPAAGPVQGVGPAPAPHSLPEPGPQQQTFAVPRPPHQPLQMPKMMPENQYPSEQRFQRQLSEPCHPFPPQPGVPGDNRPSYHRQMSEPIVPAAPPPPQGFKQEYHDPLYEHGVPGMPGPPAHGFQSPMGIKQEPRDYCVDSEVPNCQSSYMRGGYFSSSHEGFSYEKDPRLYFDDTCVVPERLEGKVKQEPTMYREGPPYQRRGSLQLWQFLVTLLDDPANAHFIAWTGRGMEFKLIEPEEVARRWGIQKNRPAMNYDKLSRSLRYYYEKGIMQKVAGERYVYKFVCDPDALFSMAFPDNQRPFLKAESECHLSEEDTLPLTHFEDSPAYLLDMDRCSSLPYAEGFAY
Chain of ELF4 (Q99607 whole entry): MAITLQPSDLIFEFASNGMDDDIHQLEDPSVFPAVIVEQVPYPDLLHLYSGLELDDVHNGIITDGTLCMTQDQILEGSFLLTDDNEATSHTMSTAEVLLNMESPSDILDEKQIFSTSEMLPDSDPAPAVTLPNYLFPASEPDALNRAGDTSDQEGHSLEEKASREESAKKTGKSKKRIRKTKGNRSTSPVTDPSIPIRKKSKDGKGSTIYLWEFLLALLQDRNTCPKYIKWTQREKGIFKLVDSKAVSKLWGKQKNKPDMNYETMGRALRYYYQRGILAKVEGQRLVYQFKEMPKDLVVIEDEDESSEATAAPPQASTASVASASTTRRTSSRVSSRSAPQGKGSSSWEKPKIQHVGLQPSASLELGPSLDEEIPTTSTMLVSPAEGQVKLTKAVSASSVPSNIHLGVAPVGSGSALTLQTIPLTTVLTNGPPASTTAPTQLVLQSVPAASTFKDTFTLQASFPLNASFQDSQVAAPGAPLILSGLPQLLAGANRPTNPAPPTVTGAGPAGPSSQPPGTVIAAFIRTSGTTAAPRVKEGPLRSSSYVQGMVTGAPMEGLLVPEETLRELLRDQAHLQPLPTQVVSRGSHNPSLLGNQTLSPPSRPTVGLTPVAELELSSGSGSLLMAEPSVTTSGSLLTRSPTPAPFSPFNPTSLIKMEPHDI
Chain of CRX (O43186 whole entry): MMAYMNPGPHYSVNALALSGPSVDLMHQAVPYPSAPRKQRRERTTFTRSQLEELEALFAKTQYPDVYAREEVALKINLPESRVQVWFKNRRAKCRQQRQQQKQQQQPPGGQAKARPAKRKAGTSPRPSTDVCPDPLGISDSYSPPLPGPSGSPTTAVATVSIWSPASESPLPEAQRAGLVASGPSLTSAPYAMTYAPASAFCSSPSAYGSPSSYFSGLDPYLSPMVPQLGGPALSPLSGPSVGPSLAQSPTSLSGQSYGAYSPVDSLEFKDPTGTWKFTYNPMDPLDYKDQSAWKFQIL
Chain of HSF1 (Q00613 whole entry): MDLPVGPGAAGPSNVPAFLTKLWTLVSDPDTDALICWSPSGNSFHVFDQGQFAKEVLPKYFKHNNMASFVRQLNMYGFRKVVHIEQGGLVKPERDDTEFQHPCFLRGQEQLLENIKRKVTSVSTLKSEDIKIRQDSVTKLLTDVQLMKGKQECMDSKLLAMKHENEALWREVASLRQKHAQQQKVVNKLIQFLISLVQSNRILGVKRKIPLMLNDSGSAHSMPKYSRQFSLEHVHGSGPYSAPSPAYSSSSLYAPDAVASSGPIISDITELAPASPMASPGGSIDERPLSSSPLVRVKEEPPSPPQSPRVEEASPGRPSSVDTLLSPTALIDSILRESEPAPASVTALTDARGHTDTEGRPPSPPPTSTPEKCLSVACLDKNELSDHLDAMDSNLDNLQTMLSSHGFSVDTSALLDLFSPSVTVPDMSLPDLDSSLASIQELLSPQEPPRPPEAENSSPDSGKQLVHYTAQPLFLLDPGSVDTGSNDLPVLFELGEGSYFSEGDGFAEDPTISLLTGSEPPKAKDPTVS
Chain of ETV1 (P50549 whole entry): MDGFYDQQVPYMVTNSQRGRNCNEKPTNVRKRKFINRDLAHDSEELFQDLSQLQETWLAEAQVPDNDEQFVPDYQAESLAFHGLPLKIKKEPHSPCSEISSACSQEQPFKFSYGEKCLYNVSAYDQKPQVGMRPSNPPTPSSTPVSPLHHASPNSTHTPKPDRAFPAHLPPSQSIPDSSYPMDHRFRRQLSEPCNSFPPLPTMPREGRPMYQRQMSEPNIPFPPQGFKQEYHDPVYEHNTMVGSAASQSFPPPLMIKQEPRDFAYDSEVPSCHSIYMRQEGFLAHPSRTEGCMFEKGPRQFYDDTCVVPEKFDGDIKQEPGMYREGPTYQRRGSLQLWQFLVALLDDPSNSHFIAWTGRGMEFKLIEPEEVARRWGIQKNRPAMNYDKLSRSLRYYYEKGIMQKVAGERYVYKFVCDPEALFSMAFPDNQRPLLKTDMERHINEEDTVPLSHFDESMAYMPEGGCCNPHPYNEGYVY

For the sequence TGAACT, the binding signal is 1.28 fold enrichment (6-mer frequency, TF over GST control) with FEV; 1.19 fold enrichment (6-mer frequency, TF over GST control) with ETV5; 1.19 fold enrichment (6-mer frequency, TF over GST control) with HSF1; 1.34 fold enrichment (6-mer frequency, TF over GST control) in the assay with SPIC; 1.23 fold enrichment (6-mer frequency, TF over GST control) in the assay with ELF4; 1.22 fold enrichment (6-mer frequency, TF over GST control) in the assay with ELK4. Further, the binding signal with ETV2 is 1.2 fold enrichment (6-mer frequency, TF over GST control); with ELF3 it was 1.11 fold enrichment (6-mer frequency, TF over GST control); with CRX, 1.12 fold enrichment (6-mer frequency, TF over GST control); with ETV1, 1.24 fold enrichment (6-mer frequency, TF over GST control); with ERF it was 1.31 fold enrichment (6-mer frequency, TF over GST control); with ETV3L, 1.23 fold enrichment (6-mer frequency, TF over GST control). The binding signal was 1.23 fold enrichment (6-mer frequency, TF over GST control) with ETS2; 1.16 fold enrichment (6-mer frequency, TF over GST control) with SPDEF; 1.21 fold enrichment (6-mer frequency, TF over GST control) in the assay with ETV7; 1.23 fold enrichment (6-mer frequency, TF over GST control) in the assay with ELF5; 1.24 fold enrichment (6-mer frequency, TF over GST control) in the assay with ETV3; 1.22 fold enrichment (6-mer frequency, TF over GST control) in the assay with ETV6.
